Screen size: about 48,000 compounds; about 13,000 (27%) showed an effect of 50% or more. Some of the results follow.

The test system of this assay is Wolbachia pipientis. Description: Anti-Wolbachia Cell-Based Screen. The conditions noted are these: 5 µM. Set-up: scale not given: in the data most compounds retested in dose-response had high values. Format: functional.
Turning to `O=C(C1CCCOC1)N1CCc2ccc(F)cc21` (configuration not stated), the “Percent Effect” value was determined as -7.553%.
The figure for `O=C(CN1CCCNC1=O)N(Cc1ccccc1)CC(F)F` is -9.06%; for `CN(C)C(=O)CN1CCc2ncnc(NC3CCC3)c2CC1.O=C(O)C(F)(F)F` it is 114.3%.
For `O=S(=O)(NCCNc1ccc(-n2cccn2)nn1)c1ccccc1`, the “Percent Effect” value worked out at -3.314%.
As for `CN(Cc1cc2n(n1)CCNC2)Cc1noc(C2CCC2)n1`, the figure is -1.079%; as for `O=C(NCC1CCCN(Cc2cccc3nonc23)C1)c1ccc[nH]1` (configuration not stated), 22.2%; as for `Cc1ccc(N2CC[C@H]3O[C@@H](C(=O)N4CCCCO4)CC[C@H]32)nn1.O=C(O)C(F)(F)F`, 113.9%.
Take `CCCSc1ncc(CN2CCN(C)C(=O)C2C)cn1` (configuration not stated): the “Percent Effect” value was determined as 3.746%.
The figure for `Cn1nc(CNC(=O)C2CCCCC2)cc1C1CC1` is 119.6%; for `COCc1nc2nc(O)c3c(n2n1)NC(=O)CC3c1ccc(SC)cc1` (configuration not stated) it is -7.854%; for `COCc1cn(CC2CCN(Cc3c(C)[nH]c4ccccc34)CC2)nn1` it is 121.8%.
On to `CC(C)(C)c1nc(CN2CCC3(CCCO3)CCC2=O)no1` (configuration not stated), for which the “Percent Effect” value was -4.31%.
As for `Cc1ccsc1C(=O)N1CCCn2nnc(Cn3cccn3)c2C1`, the figure is -8.648%; as for `COCCc1noc(CN(C)C(=O)c2cccc(N3CCCC3=O)c2)n1`, -10.13%; as for `COCCc1noc(CN(C)c2nccc(C)n2)n1`, 10.01%.
The figure for `O=C(CO)N1CCOC2(CCCN(c3ncc(F)cn3)C2)C1.O=C(O)C(F)(F)F` (configuration not stated) is 5.697%; for `COc1ccc(CN2CCn3cc(CN4CCCCC4)nc3C2)cc1.O=C(O)C(F)(F)F.O=C(O)C(F)(F)F` it is 13.43%.
In the case of `CC(C)(C)c1n[nH]cc1CNCC1CCN(C2CC2)C1.Cl` (configuration not stated), the “Percent Effect” value is 3.787%.
As for `COCCOc1ccc(CNC2CCc3ncnn3C2)cc1OC` (configuration not stated), the figure is 100.1999%; as for `COCCN1CC(Nc2nc(C3CCCC3)nc3c2cnn3C)CC1=O` (configuration not stated), -0.7638%.
As for `N#Cc1cccc(S(=O)(=O)N2CC(CC(=O)O)c3ccccc32)c1` (configuration not stated), the “Percent Effect” value is -2.78%.
As for `Cc1ccccc1CNC(=O)N1C[C@H]2C[C@H](C(=O)N(C)C)[C@@H](C1)O2`, the figure is -3.016%.
As for `Cn1c(Cn2ccnc2)nnc1C1CCCN(CC(C)(C)C)C1` (configuration not stated), the figure is -0.4988%; as for `CS(=O)(=O)CCCN(CCc1cccc(F)c1)C1CC1`, 89.73%; as for `CCc1nnc(SC2CCN(c3ccccc3F)C2=O)n1C` (configuration not stated), -9.884%.
For `COc1ccc2nc(C3CC3)cc(C(=O)NCc3ncnn3C)c2c1`, the “Percent Effect” value worked out at -9.156%.
Consider `Cc1cc(C)nc(CN(C)C(=O)c2ccccc2C2CCNC2)c1` (configuration not stated), for which the “Percent Effect” value is -11.76%.
Turning to `Cc1nc(CN(C)CC2CCCN2c2cccnn2)oc1C` (configuration not stated), the “Percent Effect” value was 2.068%.
As for `CCCn1ncc(C(=O)NCCc2[nH]nc3c2CCCC3)c1C`, the figure is 17.81%; as for `CCN(C)Cc1nc(-c2ccccc2NS(C)(=O)=O)oc1C`, 17.24%; as for `CS(=O)(=O)N1CCC2(CCN(Cc3nccs3)CC2)CC1.O=C(O)C(F)(F)F`, 12.17%.
The figure for `Cc1nc(CN(C)C2CCN(CC3CCC3)C2)no1` (configuration not stated) is 98.61%.
The figure for `Cc1cc(NC(=O)C(C)N2CCN(c3nc(C)ns3)CC2)on1` (configuration not stated) is 15.5%.
With `Cc1nn(C)c(C)c1S(=O)(=O)N(C)Cc1nn(C)c(Cl)c1Cl`, the “Percent Effect” value is -26.42%.
`CCn1c(CN2CCCC2)nnc1C1CCN(S(=O)(=O)CC)CC1`: the “Percent Effect” value is listed as 6.34%.
As for `CCN(Cc1cccc2c1OCO2)C(=O)NCc1ccccn1`, the figure is 102.4%.
Turning to `CCc1cnc(CN(C)C(=O)NC2CCN(CC3CC3)C2)s1` (configuration not stated), the “Percent Effect” value is given as -7.872%.
For the compound `O=C1CCC(c2nc(C3CCNCC3)no2)N1` (configuration not stated), the “Percent Effect” value is reported as 104.8%.
As for `Cc1cc(C)c(-n2cccn2)c(CN2CCOCC(CN(C)C)C2)c1` (configuration not stated), the figure is 9.231%; as for `O=C(NCc1ccc2c(c1)OCO2)[C@@H]1C=CCN1c1ncccn1`, 142.5%.
Turning to `CN(CCCC1CCCC1)C(=O)c1cc(CN2CCC(O)CC2)on1`, the “Percent Effect” value was -12.63%.
Consider `O=C(NCCN1CCNCC1)c1nc2ccccc2c(=O)[nH]1`, for which the “Percent Effect” value is -2.833%.
As for `CN(C)Cc1cc(C2CCCCN2S(=O)(=O)Cc2ccccc2)nn1C.Cl` (configuration not stated), the figure is 133.2%; as for `COC(=O)CNC(=O)CC1COc2ccc(C(=O)N(C)C)cc2N1C` (configuration not stated), -21.78%.
With `Cc1cnc(CN2CCN(C(C)c3nc(C(C)C)no3)CC2)cn1` (configuration not stated), the “Percent Effect” value is given as 10.96%.
As for `CN(C)c1cccc(C2CCCN2S(N)(=O)=O)c1` (configuration not stated), the figure is -8.581%; as for `Cc1nc(C)n(CC2CCCCN2CC(=O)N(C)Cc2ccco2)n1` (configuration not stated), -3.611%.
The figure for `Cn1c(-c2ccccc2Cl)nc2cc(C(=O)NCCOCCO)cnc21` is -3.34%; for `N#Cc1ccccc1OCCN1CCn2c(nnc2C2CC2)C1` it is -2.907%.
In the case of `CN(Cc1ccco1)[C@@H]1CN(CC2CCOCC2)C[C@@H]2CCCO[C@@H]21.O=C(O)C(F)(F)F.O=C(O)C(F)(F)F`, the “Percent Effect” value was found to be 2.943%.
The figure for `Cc1csc(C2CCCN(C(=O)c3ccc(=O)n(C)n3)C2)n1` (configuration not stated) is 3.739%.
`Cc1nc(N2CCCC2)nc2c1CCN(C(=O)CN(C)C)CC2.O=C(O)C(F)(F)F`: the “Percent Effect” value is -8.605%.
As for `O=C(CN1CCCNC1=O)N1CCCC(c2nccs2)C1` (configuration not stated), the figure is -4.052%.
The figure for `Cc1nccc(C(=O)N2CCCN(Cc3cnn(C(C)C)c3)CC2)n1` is 5.245%; for `O=C(NCCc1ccccc1Cl)NCC1(O)CCSC1` (configuration not stated) it is 5.482%.
As for `C=C(C)CNC(=O)C1CCC(=O)N(C2CCCC2)C1` (configuration not stated), the figure is 15.65%.
Turning to `O=C(Nc1nnc(N2CCCCC2)[nH]1)c1cccs1`, the “Percent Effect” value came to 3.867%.
As for `CCC1=N[C@@]2(CC[C@@H]3CN(C(=O)NC(C)C)C[C@@H]32)C(=O)N1C`, the figure is -5.226%; as for `CC(C)(C)c1cc(=O)n2c(n1)SCC(C(=O)NCc1cccs1)C2` (configuration not stated), 98.61%; as for `CC(C)c1nnc2n1CCN(C(=O)c1cn(-c3ccccc3)nn1)C2`, 113.1%.
The figure for `O=c1c2sccc2ncn1CC(O)CN1CCOCC1` (configuration not stated) is 7.822%; for `Cc1nn(C)c(N(C)C)c1CNCc1ccc(OCC(N)=O)cc1.Cl` it is 3.035%.
As for `CN(C)C(=O)CN1C[C@@H]2CC[C@H](C1)N(C(=O)CCCn1cncn1)C2`, the figure is 9.651%; as for `CC(C)[C@@H]1CN(c2ccc(C(F)(F)F)cn2)C[C@H]1NS(C)(=O)=O`, -16.11%; as for `CC(=O)NCCNc1nc(C2CCCC2)nc2c1cnn2C`, -24.98%.
`O=C(CCc1nc2ccccc2[nH]1)NC1CCOC2(CCOCC2)C1` (configuration not stated): the “Percent Effect” value is 103.6%.
In the case of `CCOCC(=O)N(C)Cc1nc(C(F)(F)F)cs1`, the “Percent Effect” value is given as 102.1%.
The figure for `COC(=O)[C@H]1C[C@@H](O)CCN1S(=O)(=O)c1cc(C)c(Cl)cc1C` is -11.31%; for `COc1ccccc1CN1CCCC(n2cccn2)C1` (configuration not stated) it is -0.1221%; for `CN1CCc2ncc(CNC(=O)c3cccn3C)n2CC1.O=C(O)C(F)(F)F` it is -7.758%.
The figure for `Cc1nc(COC(=O)c2cccc3c2OCCO3)no1` is 110.5%.
Consider `CN(C)C(=O)Cc1ccc(NC(=O)c2cn(C)nn2)cc1`, for which the “Percent Effect” value is reported as -4.709%.
As for `CNC(=O)c1cccc(CN2CCN(c3ccncc3)CC2)c1`, the figure is 83.93%.
On to `Cc1noc(C)c1CN1CCn2cc(CN3CCOCC3)nc2C1`, for which the “Percent Effect” value is 95.37%.
The figure for `Cc1nc(CN2CCOCC3(CCN(c4cccnc4)CC3)C2)cs1.O=C(O)C(F)(F)F.O=C(O)C(F)(F)F` is 4.008%; for `CC(C)C(C)NC(=O)Nc1ccc(CS(=O)(=O)C(C)C)cc1` (configuration not stated) it is 98.92%; for `O=C(NCC1CC1)C1CN(C(=O)c2ccnnc2)CC12CCOCC2` (configuration not stated) it is -9.874%.
Regarding `CCCS(=O)(=O)NC(C)C(=O)NCc1ccc(N2CCCC2)nc1` (configuration not stated), the “Percent Effect” value is given as 3.443%.
For the compound `O=C(NC1CCCN(CCCc2ccccc2)C1)C1=CCCCC1` (configuration not stated), the “Percent Effect” value is given as 81.9%.
`CCCN1CCC(CC(=O)N2CCC(C(O)c3nccn3C)CC2)CC1` (configuration not stated): the “Percent Effect” value is recorded as 109.9%.
As for `O=C(O)C(F)(F)F.O=C([C@@H]1CC[C@@H]2[C@@H](CCN2c2ccncn2)O1)N1CCCCO1`, the figure is 117.6%; as for `Cc1cccc(C(=O)N2CCCCC2c2ccc(CN(C)C)cc2)n1` (configuration not stated), -0.9167%.
On to `CN1CCN(C(=O)c2n[nH]c3c2CCN(Cc2nccs2)C3)CC1`, for which the “Percent Effect” value is reported as -5.603%.
Consider `CCC1(C(=O)O)CCCN(C(=O)c2ccc(O)c(Cl)c2)C1` (configuration not stated), for which the “Percent Effect” value was determined as -6.141%.
Turning to `N#Cc1ccccc1C(=O)N1C[C@H](CO)C[C@H](CN2CCCC2)C1`, the “Percent Effect” value is listed as 4.936%.
With `CN(C)CC1CN(Cc2c(Cl)ccc3cccnc23)CCO1` (configuration not stated), the “Percent Effect” value is -12.27%.
The figure for `COCCNC(=O)[C@@]12CCO[C@@H]1CCN(Cc1scnc1C)C2.O=C(O)C(F)(F)F` is 6.926%.

The record behind these values is ChEMBL document CHEMBL3988442, “University of Dundee, Small-Polar-MMV Screening Library” (2021).
